Test results reported in ChEMBL document CHEMBL3988442, “University of Dundee, Small-Polar-MMV Screening Library” (2021).

These compounds were tested against T1, Tyrosyl-tRNA synthetase, putative (Trypanosoma cruzi (strain CL Brener)) (UniProt Q4DSP6) (assay: Trypanosoma cruzi tyrosyl tRNA synthetase (TcYRS) SOP). Details: 30 µM.
T1 sequence (whole entry): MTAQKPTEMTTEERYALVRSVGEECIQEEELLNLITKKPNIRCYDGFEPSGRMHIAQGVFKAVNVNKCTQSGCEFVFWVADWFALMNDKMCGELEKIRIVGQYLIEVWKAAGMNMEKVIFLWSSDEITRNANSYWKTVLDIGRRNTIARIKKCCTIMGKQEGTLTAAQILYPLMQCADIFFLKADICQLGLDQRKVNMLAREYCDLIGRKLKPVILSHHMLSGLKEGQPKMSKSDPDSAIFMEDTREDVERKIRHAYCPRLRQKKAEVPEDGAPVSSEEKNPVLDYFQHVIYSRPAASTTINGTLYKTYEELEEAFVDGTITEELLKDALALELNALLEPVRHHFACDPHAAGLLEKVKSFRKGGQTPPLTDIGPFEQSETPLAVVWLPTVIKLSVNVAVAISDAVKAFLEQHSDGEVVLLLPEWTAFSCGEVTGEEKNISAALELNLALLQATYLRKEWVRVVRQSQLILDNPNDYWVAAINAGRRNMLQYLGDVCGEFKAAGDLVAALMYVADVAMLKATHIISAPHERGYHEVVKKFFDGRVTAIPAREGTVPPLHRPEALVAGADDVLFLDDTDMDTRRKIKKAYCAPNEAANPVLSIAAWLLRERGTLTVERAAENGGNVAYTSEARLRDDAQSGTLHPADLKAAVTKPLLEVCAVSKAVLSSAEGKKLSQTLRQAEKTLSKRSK
Assay type: functional
Parameters: scale not given: direction of the effect not stated beside the values

Row | Compound | Percent Effect [%]
1 | CN(C)S(=O)(=O)N1C[C@@H](Oc2ccccn2)[C@H]2OCCC[C@H]21 | 8.97
2 | Cc1ccc(CC(=O)N2Cc3nccn3CC(CN(C)C)C2)cc1 (centres undefined) | 16.1
3 | COc1cc(CNCc2ccnc(N3CCOCC3)c2)cc(Cl)c1OC | 18.5
4 | CC(C)(C)OC(=O)NC(C)(C)c1noc(CN2CCCCC2)n1 | 8.64
5 | Cc1cc(CC(=O)NCc2ccnc(OCC(F)(F)F)c2)no1 | 0
6 | Cc1nc(N2CCN(C(=O)C(C)(C)C)CC2)cc(-n2cnc(C)c2C)n1 | 8.64
7 | Cc1ccc(-c2noc(CN3CCOC(Cn4cncn4)C3)n2)cc1 (centres undefined) | -1.22
8 | Cc1nc(C)n(CC2CCCN2CC(=O)NCCc2ccccc2)n1 (centres undefined) | 2.5
9 | Cn1c(C2CC2)nc2c1CCN(CC(=O)Nc1nncs1)C2 | 7.32
10 | CCc1csc(C2CCCN(C(=O)C3=NN(CC)C(=O)CC3)C2)n1 (centres undefined) | 12.2
11 | Cc1nccc([C@H]2C[C@@H]3CCN(S(=O)(=O)N(C)C)C[C@H]3O2)n1 | 16.1
12 | CO[C@H]1CCN(c2ncccn2)[C@H]1Cc1ccccc1 | 8.64
13 | CNc1cc(N2CCCC2CNCc2ccc(Cl)o2)ncn1 (centres undefined) | 23.2
14 | O=C(O)C(c1ccc2c(c1)OCO2)N1CCC(C(=O)N2CCCC2)CC1 (centres undefined) | 3.7
15 | COc1ccc(CC(=O)N2CCCCC2Cn2cccn2)cc1OC (centres undefined) | 10.4
16 | COCC(c1cccc(C(F)(F)F)c1)N(C)C(=O)c1cc(C)no1 (centres undefined) | 19.5
17 | CNS(=O)(=O)CCCN1CCCC1c1cc(C)on1 (centres undefined) | -3.8
18 | Cc1cc(C)n(CC2CCCN2CC(=O)NC2CCOCC2)n1 (centres undefined) | 9.76
19 | Cc1cc(C)n(-c2ccc(CNCc3ccc(OC(C)C)cc3)cn2)n1 | 19.5
